# Test results published in the supplement of paper PMC3334620.
# Whole data set: some 33,000 sequences, median “E-score (-0.5 to 0.5)” near -0.016, cut for the highest 2% near 0.32. The list comes from a sample in which the highest values are over-represented; it also holds similar and randomly drawn sequences.
# Target: T1, Stp1 (UniProt B3LFK1)
# T1 sequence: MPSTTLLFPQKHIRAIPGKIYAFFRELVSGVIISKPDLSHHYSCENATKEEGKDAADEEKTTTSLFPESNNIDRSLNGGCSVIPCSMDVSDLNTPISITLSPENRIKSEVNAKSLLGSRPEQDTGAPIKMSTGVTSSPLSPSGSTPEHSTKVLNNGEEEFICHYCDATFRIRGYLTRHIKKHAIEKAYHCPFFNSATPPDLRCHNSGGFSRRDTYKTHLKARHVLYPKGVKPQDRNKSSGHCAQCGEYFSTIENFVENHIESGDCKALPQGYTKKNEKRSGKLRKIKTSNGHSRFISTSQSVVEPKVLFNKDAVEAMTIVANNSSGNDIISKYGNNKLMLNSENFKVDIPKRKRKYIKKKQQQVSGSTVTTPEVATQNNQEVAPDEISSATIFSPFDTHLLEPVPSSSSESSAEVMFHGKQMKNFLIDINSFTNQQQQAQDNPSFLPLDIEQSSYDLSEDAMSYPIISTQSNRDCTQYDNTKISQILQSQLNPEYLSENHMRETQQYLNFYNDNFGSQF
# Assay: PBM E-score (8-mer binding enrichment) (E-score (-0.5 to 0.5)); higher = stronger / more preferred TF binding
# Details: protein concentration: 200 nM; construct: GST-full length
# Experimental: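 Universal 'all 10-mer' protein binding microarrays (Agilent AMADID 015681) probed with GST-tagged S. cerevisiae TFs (full-length or DBD) made by in vitro transcription/translation (PURExpress), about 100-200 nM. Bound TF was detected with fluorescent anti-GST. Each ungapped 8-mer (which stands for itself and its reverse complement) is scored by the PBM enrichment score (E-score), a modified Wilcoxon-Mann-Whitney statistic from -0.5 to +0.5, computed with the Universal PBM Analysis Suite. Scale: above 0.35 generally sequence-specific binding.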
row,Sequence,PBM E-score
1,CGGCAAAG,0.264
2,AGCGCCAC,0.13
3,AAAGGCAC,0.392
4,CCCAACCC,-0.174
5,AAAACGCC,0.386
6,CACTCGGC,0.28
7,CGCGGCAG,0.378
8,CACACGGC,0.471
9,AGCACCAC,-0.134
10,GCGCGCGC,0.396
11,GCCGTCCA,0.364
12,CGAGCGGC,0.416
13,AAACGGTT,-0.155
14,AAGAGCCA,0.103
15,GAACGGCA,0.468
16,CGGCACGA,0.459
17,ACCGACGA,-0.0695
18,GAAGCCGA,-0.0348
19,AGCCGTTC,0.424
20,AAGCGGGA,-0.095
21,ACGTTTAT,0.0901
22,ACTGCCGC,0.412
23,AGATGCCT,0.107
24,GAAGCGGC,0.426

row,Sequence,PBM E-score
1,GTCGGCTA,-0.0709
2,CGAAAGGC,0.355
3,GATCCATA,0.134
4,GACCGTAC,-0.0763
5,CTGAGGCA,0.192
6,TACGGCCA,0.214
7,CAAGACCA,-0.15
8,CCCGTACA,-0.0395
9,ACGTAGAT,-0.0617
10,ATGGCGGG,-0.132
11,GCAGGAGA,-0.303
12,ATCCGTAG,0.112
13,AGGGCAAA,0.0608
14,GCCGTGAC,0.294
15,GAGCCGGA,0.0514
16,CGTTGACA,0.0374
17,GATGGCGC,0.145
18,CTCGGTTA,-0.119
19,ACCCGTGA,-0.0351
20,CGAGCGGA,0.114
21,TCCCAGGA,-0.255
22,CACGAGGC,0.415
23,CCGAGGAG,-0.0986
24,GTGCGGAA,0.132

row,Sequence,PBM E-score
1,GGAGATAC,-0.0561
2,AACGAGTT,-0.18
3,CTTTTCGA,0.174
4,CCGCCGAG,0.083
5,CTGCCTCA,-0.0442
6,ATGGTTGC,-0.177
7,ATAGTGCC,0.311
8,GGGCACGA,0.133
9,AGCCGCAG,0.258
10,ACAGTCGA,-0.262
11,ACACGCCA,0.0386
12,CCCCGTGA,-0.14
13,ACCACGGC,0.327
14,CGCAGTAA,0.0664
15,CGGCATGA,0.346
16,CAGCCGCG,0.259
17,AGACGCCC,0.0951
18,AGTTGGGA,-0.114
19,AGTATATG,-0.0746
20,ATGCGAAC,-0.103
21,ATCCGTGA,0.00902
22,ACTCTGAG,-0.046
23,ACAACTAT,0.0651
24,ATAAGCCG,0.0578

row,Sequence,PBM E-score
1,CTGCATGC,0.12
2,ACAAGTGC,-0.127
3,AGCACGGA,0.114
4,ATGACTGA,-0.164
5,ACGAGGGA,-0.0556
6,ACGTACGC,-0.023
7,AGACCGCC,-0.0258
8,ATAAGGCC,0.0529
9,CTCCCCTC,-0.3
10,CGATAGAC,0.00428
11,AGGCGTAG,-0.0223
12,CCGCGTCC,0.296
13,AAATAAGG,0.0174
14,CATATAAG,0.118
15,GCCTGGTA,-0.227
16,ACCGCGCG,0.209
17,CCCGTCTA,-0.0264
18,GCGCGGCC,0.4
19,CTTCTAAA,0.168
20,CGGCCGGA,-0.15
21,GCCGTAGA,0.427
22,GCCGCTCA,0.381
